HPGD inh – HPGD (human) dehydrogenase inhibition; Potency, µM, usual class: inhibitors; purified HPGD, NADH fluorescence kinetic, PGE2 substrate; P15428; 150,000 compounds, 4.3% hits; active = well fitted inhibition curve with a large enough effect, not every such curve was filed as active; inconclusive = small, poorly fitted or top-dose-only effect, or another doubt; inactive = no such curve, though single readings can be large or run the other way
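20 nM HPGD preincubated 15 min at room temperature with compound in 50 mM Tris-HCl pH 8, 0.01% Tween 20. Started with 1 mM NAD+ and 30 uM prostaglandin E2; NADH fluorescence (360/450 nm) read 5 times over 30-s intervals, last minus first.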
12-hLO inh – 12-hLO (ALOX12) enzyme inhibition; Potency, µM (top dose mostly 57.1 µM), usual class: inhibitors; 150,000 compounds, 0.12% hits; purified 12-hLO, xylenol orange hydroperoxide absorbance; P18054; note: nearly all actives have a fitted effect of over 55% in size
Target sequence (P18054 whole entry, looked up): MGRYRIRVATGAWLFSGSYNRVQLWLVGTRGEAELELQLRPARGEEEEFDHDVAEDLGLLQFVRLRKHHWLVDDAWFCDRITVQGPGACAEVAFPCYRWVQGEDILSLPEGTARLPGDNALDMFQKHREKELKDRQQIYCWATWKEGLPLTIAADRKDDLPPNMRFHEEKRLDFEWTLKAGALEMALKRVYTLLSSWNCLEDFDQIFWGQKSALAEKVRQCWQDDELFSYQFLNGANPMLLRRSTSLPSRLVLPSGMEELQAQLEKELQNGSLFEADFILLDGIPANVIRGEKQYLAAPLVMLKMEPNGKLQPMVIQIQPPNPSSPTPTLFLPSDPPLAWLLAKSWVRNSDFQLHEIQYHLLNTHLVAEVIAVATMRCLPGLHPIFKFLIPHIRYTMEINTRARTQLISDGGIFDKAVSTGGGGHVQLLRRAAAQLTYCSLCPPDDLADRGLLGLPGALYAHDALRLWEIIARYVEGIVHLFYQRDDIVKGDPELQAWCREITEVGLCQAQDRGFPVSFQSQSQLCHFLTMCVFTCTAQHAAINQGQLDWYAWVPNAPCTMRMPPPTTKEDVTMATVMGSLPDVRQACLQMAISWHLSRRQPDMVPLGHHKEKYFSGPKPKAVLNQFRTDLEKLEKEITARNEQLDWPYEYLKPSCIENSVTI
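Purified human 12hLO (150 nM final) was preincubated with compounds for 15 min at room temperature in 25 mM Hepes pH 7.0, 0.01% Triton X-100, then reacted with 40 uM arachidonic acid for 30 min. Hydroperoxide was detected with ferrous iron/xylenol orange.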
p53ts 32C kill – cytotoxicity in p53ts cells at permissive temperature | H1299-p53A138V at 32C, ATP luminescence viability, 24 h | 130,000 compounds, 0.93% hits | Potency, µM (series often up to 46.1 µM), usual class: cytotoxic | AID 924; note: nearly all actives have a fitted effect of over 55% in size
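ATP-content luminescence (ATPlite) read-out after 24 h compound exposure at 32C in H1299-p53A138V cells (600/well). Tested up to 46 uM. Normalized to DMSO (0%) and 100 uM tamoxifen (100% killing); Hill-fit AC50.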
p53ts 39C tox – cytotoxicity in p53ts cells at nonpermissive temperature. AID 902. Potency, µM (doses to about 46.1 µM), usual class: cytotoxic. H1299-p53A138V viability at 39C, ATP luminescence, 24 h. 130,000 compounds, 1.5% hits; note: nearly all actives have a fitted effect of over 55% in size
Numbers stand for hits; 0 = inactive; ? = inconclusive; - = no result shown; [ ] = dose if it differs, or a comment. Sampled rows, rich in hits. Any-hit rate of the full collection: about 4.4%. Unless noted, calls come from the whole dose curve; as a rule, active = well fitted curve in the direction sought with a large enough effect; inconclusive = small, poorly fitted or top-dose-only effect, or another doubt; inactive = no such curve, though single readings can be large; an effect the other way counts as inactive or inconclusive.

SMILES	HPGD inh	12-hLO inh	p53ts 32C kill	p53ts 39C tox
COc1ccc(NC(=O)c2noc3c2CCCC3)cc1Cl	-	-	0	0
CCN(CC)CCn1c(=N)n(CC(O)COc2ccccc2C)c2ccccc21 (stereo unspecified)	-	-	?	16µM
O=C(CSc1ccc2ccccc2c1)NCc1cccs1	7.9µM	0	-	-
N#Cc1c(NC(=O)c2cc([N+](=O)[O-])ccc2N2CCOCC2)sc2c1CCCC2	28µM	0	-	-
COC(=O)c1cc2oc3ccccc3c2n1Cc1c(F)cccc1Cl	-	-	0	0
Cc1ccc2c(c1)N(C(=O)C1CCN(S(=O)(=O)c3c(C)noc3/C=C/c3ccccc3F)CC1)CCO2	-	-	0	0
CCOc1ccc(NC(=O)CSc2nc3nc(C)c(Cc4ccccc4)c(C)n3n2)cc1	-	-	0	?
Cc1cc(Br)ccc1OCC(=O)N1CCCCCC1	39.8µM	0	-	-
CCN(CC)CCOC(=O)c1ccc(NC(=O)COc2cc(=O)n(CC)c3ccccc23)cc1	?	0	0	0
Cc1nn(CCCC(=O)N2CCc3ccccc3C2)c(=O)c2cc3sccc3n12	0	0	0	0
Nc1c(-c2nc(-c3cccs3)no2)nnn1-c1ccccc1Cl	-	-	0	?
CCc1ccc(C2CC(=O)c3c([nH]c(C(=O)OCCOc4ccccc4)c3C)C2)cc1 (stereo unspecified)	-	-	?	13µM
COc1cccc(-c2nccc(NCc3cnc(C)cn3)n2)c1	-	-	0	0
COc1c(-c2coc3cc4c(cc3c2=O)CC(O)C(C)(C)O4)ccc2c1C=CC(C)(C)O2 (stereo unspecified)	16µM	0	?	25µM
Cc1oc2c(c1C(=O)N1CCC(C)CC1)C(=O)c1ccccc1C2=O	0	0	-	-
C=CCc1cc(/C=C2/NC(=S)NC2=O)cc(OC)c1O	25µM	0	-	-
COc1ccccc1OCC(=O)N(Cc1ccco1)Cc1ccccc1F	-	-	0	0
CCOc1ccccc1-n1c(N)c(C(N)=O)sc1=S	0	0	-	-
O=C(O)CCC(=O)NCc1ccc(F)cc1	0	0	-	-
CCOC(=O)c1c(C)n(C(=O)c2ccco2)c(=O)n1C(=O)c1ccco1	22µM	0	0	0
CCOC(=O)Cn1c(=O)n(CC2CCCO2)c2nc(-c3cc(OC)ccc3OC)nc(C(N)=O)c21 (stereo unspecified)	-	-	0	0
O=C(NCC1CCCO1)c1sc2ccccc2c1Cl (stereo unspecified)	8.9µM	0	-	-
O=C(O)/C=C\C=C/c1ccc2c(c1)OCO2	0	0[11.4 µM]	0[9.22 µM]	0[9.22 µM]
O=C(c1ccccc1)c1ccc(C(=O)N2CCOCC2)cc1	7.94µM	0	0	0
O=C(Nc1nncs1)c1c(F)c(F)c(F)c(F)c1F	22µM	0	0	0
SMILES	HPGD inh	12-hLO inh	p53ts 32C kill	p53ts 39C tox
Cc1cccc(OCC(O)Cn2c(=N)n(CCN3CCCCC3)c3ccccc32)c1 (stereo unspecified)	0	0	0	13µM
COc1ccc(OC)c(N(CC(=O)Nc2ccc3c(c2)OCO3)S(=O)(=O)c2ccccc2)c1	32µM	0	0	0
O=C(CSc1ncnc2sc3c(c12)CCCCC3)NCc1ccco1	10µM	0	0	0
COCC(=O)Nc1c(C(=O)Nc2ccc(C)cc2)oc2ccccc12	-	-	0	0
CCN1CCN(c2cc(C)c3cc(NC(=O)c4cnccn4)ccc3n2)CC1	0	0	0	0
O=C(COC(=O)Cc1c(F)cccc1Cl)NCCC1=CCCCC1	0	0	-	-
CCN(CC)c1ccc2cc(-c3nc4ccccc4[nH]3)c(=O)oc2c1	0	0	0.316µM	0.398µM
CC(C)(C)c1onc(OCP(=O)(O)O)c1CC(N)C(=O)O (stereo unspecified)	0	-	-	-
COc1cccc(NC(=O)Cc2nnc(SCC(=O)c3ccccc3)n2C)c1	32µM	0	0	0
CCN(CC)c1ccc(NC(=O)CSc2ccsc2[N+](=O)[O-])c(C)c1	13µM	0	-	-
COc1ccc(NC(=O)c2c(NC(=O)C(F)(F)F)sc3c2CCCCC3)cc1	-	-	0	0
CCC(=O)Nc1sc(C(=O)OC)c(C)c1C(=O)OC	22µM	0	0	0
O=C(CCCCn1c(=S)[nH]c2ccsc2c1=O)NCc1ccco1	14.1µM	0	0	0
CN(C)c1ccc(NC(=O)Cn2cc3c(n2)CCCC3)cc1	0	0	0	0
CCCCNc1nc(C)nc2c1nc(-c1ccccc1)n2C(C)CCCN(CC)CC (stereo unspecified)	?	0	0	0
Cc1ccc(-c2c3c([nH]c(=S)c2C#N)CCCC3)o1	8.9µM	0	0	0
CCOCCCNC(=O)c1ccc2c(c1)ncn2C1CCCC1	18µM	0	0	0
O=C(NCc1cccs1)c1ccc(N2CCCCC2)nc1	16µM	0	0	0
Clc1ccc(Cn2ncc3c(NCc4ccccc4)ncnc32)c(Cl)c1	20µM	0	-	-
S=c1[nH]nc(C2CCCCC2)n1/N=C/C=C/c1ccccc1	18µM	?	-	-
Nn1c(Cc2cccc3ccccc23)nnc1SCn1nnc2ccccc2c1=O	0	0	-	-
COC(=O)CN=C1OC(=O)N2C(=O)C3=C4C(C[C@H]5C(=O)N(c6ccccc6)C(=O)[C@H]5[C@H]4[C@@]12Cc1ccccc1)[C@H]1C(=O)N(c2ccccc2)C(=O)[C@H]1[C@H]3C (stereo partly specified)	0	0	0	0
CC1=C(C(=O)Nc2cc(Cl)ccc2C)C2(CCCCC2)OC1=O	-	-	0	0
Cn1c(SCc2cccc3ccccc23)nnc1-c1ccco1	?	0	0	0
CC(NC(=O)C1CCCO1)c1ccccc1 (stereo unspecified)	18µM	0	-	-
SMILES	HPGD inh	12-hLO inh	p53ts 32C kill	p53ts 39C tox
O=C(COc1ccccc1)NC(=S)Nc1cccc([N+](=O)[O-])c1	28µM	0	-	-
Cc1ccc(-n2ncc3c(NCCCOC(C)C)ncnc32)c(C)c1	0	0	-	-
CCCCn1c(=N)n(CCCOc2ccc(F)cc2)c2ccccc21	-	-	?	10µM
CC1CCN(C(=O)CSCc2ccc(Cl)cc2)CC1	0	0	-	-
CC(=O)c1cccc(NC(=O)Nc2ccc(C(=O)N3CCCC3)cc2)c1	1.1µM	0	?	?
COc1cc(/C=C2/C(=O)ON=C2c2ccccc2)ccc1O	11µM	0	-	-
Cc1cccc(N2CCN(C(=O)Cn3nc(C)c4sc5ccccc5c4c3=O)CC2C)c1 (stereo unspecified)	-	-	0	0
N#CCCn1cc(C=C(C#N)C#N)c(-c2ccc(-c3ccccc3)cc2)n1	?	0	-	-
Cc1ccc(C)c(CN2C(=O)c3ccccc3S(=O)(=O)c3ccc(C(=O)N4CCCCC4)cc32)c1	-	-	0	0
O=C(O)c1ccc2c(c1)ncn2-c1ccc(F)c(F)c1	-	-	0	0
CCOC(=O)COc1ccc(-c2nnc(-c3ccccc3)o2)cc1	?	0	10µM	?
CCOc1cc(C(=O)CSc2nnc(CNc3ccc(Cl)cc3)o2)ccc1NC(=O)CC	0	0	15.8µM	15.8µM
COc1ccc(/C=C/C(=O)NC(=S)NCCc2ccc(OC)c(OC)c2)cc1	0	0	-	-
CCC(=O)N1CCc2cc(Br)cc(S(=O)(=O)N3CCC(C(=O)Nc4ccccc4F)CC3)c21	-	-	0	0
Cc1ccc(Cc2c(C)nc3nc(SCC(=O)NC4CCC(C)CC4)nn3c2C)cc1 (stereo unspecified)	-	-	0	20µM
O=C(CSc1nc2ccccc2o1)Nc1nc2ccccc2s1	0	0	0	0
O=C(NC(Nc1nc2ccc([N+](=O)[O-])cc2s1)(C(F)(F)F)C(F)(F)F)c1ccccc1Cl	0	?	-	-
CCCCNc1nc(C)nc2c1nc(-c1ccccc1)n2CCCN(C)C	?	0	0	0
O=C(NC(=S)NCC1COc2ccccc2O1)c1ccccc1 (stereo unspecified)	0	13µM	0	0
CCN(Cc1ccccc1)S(=O)(=O)c1ccc(-c2coc(C)n2)cc1	-	-	?	0
CCOC(=O)c1cnc2c(-c3ccccc3)cnn2c1N	?	0	10µM	7.9µM
CC(=O)N1CCc2cc(S(=O)(=O)NC(CC(C)C)C(=O)NCCc3cccc(C)c3)ccc21 (stereo unspecified)	-	-	0	0
O=C(CCSCCC(=O)NCc1cccs1)NCc1cccs1	0	0	0	0

Assay outcomes: PubChem BioAssay, National Center for Advancing Translational Sciences (NCATS)
